PubChem BioAssay (Tox21)
Values joined by “and” are separate entries in the source; they are usually repeats but may differ in a detail not shown here. Equal entries are not always repeated. Results filed as inconclusive are left out. Active and inactive are the calls of the source. Unless noted, calls come from the whole dose curve; as a rule, active = well fitted curve in the direction sought with a large enough effect in the repeat runs; inconclusive = weak or mixed curves; inactive = no such curve, though single readings can be large; an effect the other way counts as inactive or inconclusive.

What was measured:
[1] = qHTS assay to identify small molecule antagonists of the thyroid receptor (TR) signaling pathway - cell viability counter screen (AID 743064); details: GH3.TRE-Luc viability, CellTiter-Fluor, 24 h; series mostly up to 70.3 µM; note: nearly all actives have a fitted effect of over 50% in size; note: potency is the fitted concentration of half-maximal effect
Outline: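 GH3.TRE-Luc cells, 4 h pre-plating; cpd + T3 1 nM final; 37 °C 23.5 h; CellTiter-Fluor 30 min; fluorescence read.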

[2] = qHTS assay to identify small molecule antagonists of the thyroid receptor (TR) signaling pathway (AID 743065); details: GH3.TRE-Luc, T3-stimulated luciferase inhibition, 23.5 h; series mostly up to 70.3 µM; note: nearly all actives have a fitted effect of over 55% in size; note: potency is the fitted concentration of half-maximal effect
Outline: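 GH3.TRE-Luc rat pituitary cells carrying two TR response elements driving luciferase were plated for 4 h, given compound plus 1 nM T3 (final), and incubated 23.5 h at 37 C. ONE-Glo luminescence measured reporter inhibition; CellTiter-Fluor fluorescence tracked cytotoxicity.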

[3] = test system: thyroid hormone receptor (rat, GH3 cells); assay: qHTS assay to identify small molecule agonists of the thyroid receptor (TR) signaling pathway (AID 743066; calls by dose curve); details: GH3.TRE-Luc cells, TR agonist luciferase, 24 h; series mostly up to 83.9 µM
[4] = qHTS assay to identify small molecule antagonists of the estrogen receptor alpha (ER-alpha) signaling pathway - cell viability counter screen (AID 743074; calls by dose curve; note: nearly all actives have a fitted effect of over 45% in size); details: ERalpha-bla HEK293 viability, CellTiter-Glo luminescence, 18 h; series mostly up to 69.4 µM
[5] = qHTS assay to identify small molecule antagonists of the estrogen receptor alpha (ER-alpha) signaling pathway using the BG1 cell line - cell viability counter screen (AID 743081); details: BG1Luc4E2 viability, CellTiter-Fluor, 22 h; series mostly up to 70.3 µM;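 note: compound given together with 17beta-estradiol as the ER stimulus; nearly all actives have a fitted effect of over 45% in size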
Aromatase (Homo sapiens) = Aromatase (Homo sapiens) (UniProt P11511); assay: qHTS assay to identify aromatase inhibitors (AID 743083); details: MCF-7 aro ERE, testosterone-driven ERE luciferase, 24 h; series mostly up to 70.3 µM; note: nearly all actives have a fitted effect of over 55% in size
[6] = target: Estrogen receptor (Homo sapiens) (UniProt P03372); assay: qHTS assay to identify small molecule antagonists of the estrogen receptor alpha (ER-alpha) signaling pathway (AID 743069; active = well fitted curve in the direction sought with a large enough effect in the signal ratio in the repeat runs, not every such curve was filed as active; the % refers to the signal ratio); details: HEK293 ER-alpha-UAS-bla, beta-lactamase ratio, antagonist mode; series mostly up to 69.4 µM
Outline: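 Screening used a UAS-driven beta-lactamase reporter integrated into HEK293 cells expressing ER-alpha, stimulated with 17beta-estradiol alongside test compounds over 18 hr at 37C; signal came from LiveBLAzer B/G FRET fluorescence.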

[7] = target: Estrogen receptor (Homo sapiens) (UniProt P03372); assay: qHTS assay to identify small molecule agonists of the estrogen receptor alpha (ER-alpha) signaling pathway (AID 743075; calls by dose curve); details: HEK293 ER-alpha-UAS-bla, beta-lactamase FRET ratio, 18 h; series mostly up to 70.1 µM
[8] = target: Estrogen receptor (Homo sapiens) (UniProt P03372); assay: qHTS assay to identify small molecule agonists of the estrogen receptor alpha (ER-alpha) signaling pathway using the BG1 cell line (AID 743079); details: BG1Luc4E2 cells, ERE-luciferase agonist, 22 h; series mostly up to 70.3 µM; note: nearly all actives have a fitted effect of over 20% in size; note: potency is the fitted concentration of half-maximal effect
[9] = qHTS assay to identify small molecule antagonists of the estrogen receptor alpha (ER-alpha) signaling pathway using the BG1 cell line (AID 743080; calls by dose curve;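 note: BG1 cells stimulated with 17beta-estradiol alongside compound; nearly all actives have a fitted effect of over 25% in size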); details: BG1Luc4E2 ERE-luciferase antagonist mode, luminescence; series mostly up to 70.3 µM
Outline: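 Seeding, 24 h rest, compound transfer from DMSO, 17beta-estradiol addition, 21.5 h incubation, CellTiter-Fluor (30 min, 37 C), then ONE-Glo (30 min, room temperature): this sequence was run on BG1-Luc-4E2 reporter cells.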
% is set by controls: 0 for no effect and ±100 for the full control effect.

Chain of Estrogen receptor (Homo sapiens) (P03372 whole entry, looked up): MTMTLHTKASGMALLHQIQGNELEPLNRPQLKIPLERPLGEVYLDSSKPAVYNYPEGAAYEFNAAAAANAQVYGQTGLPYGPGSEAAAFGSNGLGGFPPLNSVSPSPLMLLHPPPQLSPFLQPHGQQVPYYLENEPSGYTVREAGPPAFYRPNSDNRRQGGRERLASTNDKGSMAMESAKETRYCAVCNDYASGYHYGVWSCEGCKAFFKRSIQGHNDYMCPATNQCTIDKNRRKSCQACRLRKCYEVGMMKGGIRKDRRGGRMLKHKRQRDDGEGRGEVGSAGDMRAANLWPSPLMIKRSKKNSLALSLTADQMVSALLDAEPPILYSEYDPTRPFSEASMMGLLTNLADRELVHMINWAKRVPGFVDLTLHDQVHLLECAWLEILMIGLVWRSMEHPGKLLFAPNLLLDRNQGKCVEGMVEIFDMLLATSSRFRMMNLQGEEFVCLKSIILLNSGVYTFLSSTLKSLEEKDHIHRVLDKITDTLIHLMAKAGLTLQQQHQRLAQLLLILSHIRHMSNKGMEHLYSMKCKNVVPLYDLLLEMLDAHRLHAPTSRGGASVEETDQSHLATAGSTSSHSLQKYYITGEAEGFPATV
Chain of Aromatase (Homo sapiens) (P11511 whole entry, looked up): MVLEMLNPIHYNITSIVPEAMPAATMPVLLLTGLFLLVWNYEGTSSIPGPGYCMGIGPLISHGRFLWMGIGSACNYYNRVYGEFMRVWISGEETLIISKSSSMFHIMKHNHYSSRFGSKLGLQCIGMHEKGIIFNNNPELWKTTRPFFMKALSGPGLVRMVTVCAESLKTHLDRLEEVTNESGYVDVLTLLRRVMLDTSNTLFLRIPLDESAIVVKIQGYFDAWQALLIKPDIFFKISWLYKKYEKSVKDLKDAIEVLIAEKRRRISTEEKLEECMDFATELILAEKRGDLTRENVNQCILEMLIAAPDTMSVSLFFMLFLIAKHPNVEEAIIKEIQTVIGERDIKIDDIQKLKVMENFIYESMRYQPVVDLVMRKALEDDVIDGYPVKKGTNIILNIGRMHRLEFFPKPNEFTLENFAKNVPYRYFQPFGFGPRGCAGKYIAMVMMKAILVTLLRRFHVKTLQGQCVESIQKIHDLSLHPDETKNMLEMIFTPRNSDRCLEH

CO[C@]12C[C@@H](COC(=O)c3cncc(Br)c3)CN(C)[C@@H]1Cc1cn(C)c3cccc2c13
inactive: outcome [3] | outcome [4] | Potency [5] | Potency (Aromatase (Homo sapiens))
active: Potency [1] 21.1 µM | Potency [2] 21.1 µM

CC(=O)CC(C)C
inactive: Potency [1] | Potency [2] | outcome [3] | outcome [4]

Cc1c(NC(C)C)c(=O)n(-c2ccccc2)n1C
inactive: Potency [1] | Potency [2] | outcome [3] | outcome [6] | Potency [7] | Potency [8] | outcome [9] | Potency [5] | Potency (Aromatase (Homo sapiens))

CCOC(=O)c1ccc(C)cc1
inactive: Potency [1] | Potency [2] | outcome [3] | outcome [6] | Potency [7] | Potency [8] | outcome [9] | Potency [5] | Potency (Aromatase (Homo sapiens))

C[C@H]1C[C@@H](O)CC(C)(C)C1
inactive: Potency [1] | Potency [2] | outcome [3] | outcome [4] | Potency [5] | Potency (Aromatase (Homo sapiens))

Cc1c(O)cccc1O
inactive: Potency [1] | Potency [2] | outcome [3] | outcome [4] | Potency [7] | Potency [8] | outcome [9] | Potency [5] | Potency (Aromatase (Homo sapiens))

C=C[Si](OC(=C)C)(OC(=C)C)OC(=C)C
inactive: Potency [1] | Potency [2] | outcome [3] | outcome [6] | outcome [4] | Potency [7] | outcome [9] | Potency [5] | Potency (Aromatase (Homo sapiens))

NC(=O)c1cn(Cc2c(F)cccc2F)nn1
inactive: Potency [1] | Potency [2] | outcome [3] | outcome [4] | Potency [5]

Nc1nc2c(ncn2COC(CO)CO)c(=O)[nH]1
inactive: Potency [1] | Potency [2] | outcome [3] | outcome [6] | outcome [4] | Potency [7] | Potency [8] | Potency (Aromatase (Homo sapiens))

C[N+](C)(C)CC(O)CC(=O)[O-] (stereo not given)
inactive: Potency [1] | Potency [2] | outcome [3] | outcome [4] | Potency [5] | Potency (Aromatase (Homo sapiens))

CCCCOCCOCCOCCCC
inactive: Potency [1] | Potency [2] | outcome [3] | outcome [4] | Potency [5] | Potency (Aromatase (Homo sapiens))

CC(C)NCC(O)c1ccc(NS(C)(=O)=O)cc1 (stereo not given)
inactive: Potency [1] | Potency [2] | outcome [3] | outcome [4] | Potency [5]

O=c1cc(-c2ccccc2)oc2ccccc12
active: Potency [8] 2.43 µM and 3.95 µM
inactive: Potency [1] | Potency [2] | outcome [3] | outcome [6] | outcome [4] | Potency [5]

COC(=O)c1cc(C(=O)OC)cc(S(=O)(=O)O)c1
inactive: Potency [1] | Potency [2] | outcome [3] | outcome [4] | Potency [5] | Potency (Aromatase (Homo sapiens))

CCC(C)S (stereo not given)
inactive: activity change, negative = cytotoxic [1] 23.6% [at 3.79 µM] | activity, negative = inhibition [2] 10.9% [at 3.79 µM] | activation [3] 1.37% [at 3.63 µM] | activity change, negative = cytotoxicity [5] 11% [at 3.79 µM] | activity, negative = inhibition (Aromatase (Homo sapiens)) 7.68% [at 3.79 µM]
